Hit rate of the full screen: of about 330,000 compounds, about 4,100 (1.2%) were called active. Another 2% or so got no clear call; they are omitted. The sample holds actives, similar compounds and a random draw of the others, so the mix is not that of the screen. A number with no mark means an inactive call. The calls were made as follows: active = max response of -50% or lower; inconclusive = between -30% and -50%; inactive = -30% or higher.
% is scaled to controls: 0 for no effect and ±100 for the full control effect.

Chain of Phosphatidylinositol 5-phosphate 4-kinase type-2 alpha (Homo sapiens) (P48426 whole entry, looked up): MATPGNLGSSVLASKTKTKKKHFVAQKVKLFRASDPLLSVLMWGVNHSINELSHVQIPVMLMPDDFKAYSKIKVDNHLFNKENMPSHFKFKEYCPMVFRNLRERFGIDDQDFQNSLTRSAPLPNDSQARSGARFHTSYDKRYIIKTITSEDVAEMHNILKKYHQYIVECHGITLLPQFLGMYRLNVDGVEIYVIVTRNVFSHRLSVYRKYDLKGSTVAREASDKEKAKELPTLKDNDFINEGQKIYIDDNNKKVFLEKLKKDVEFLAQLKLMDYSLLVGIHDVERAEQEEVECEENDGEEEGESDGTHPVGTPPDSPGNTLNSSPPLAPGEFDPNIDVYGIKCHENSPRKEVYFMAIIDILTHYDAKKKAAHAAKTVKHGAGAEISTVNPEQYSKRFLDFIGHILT

This experiment addresses Phosphatidylinositol 5-phosphate 4-kinase type-2 alpha (Homo sapiens) (UniProt P48426). Kind of experiment: qHTS for Inhibitors of phosphatidylinositol 5-phosphate 4-kinase (PI5P4K). Also: value at the top dose of about 77 µM. The settings on record: PI5P4Kalpha enzyme, ADP-Glo luminescence, 60 min; hits give low values. In outline:
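qHTS, 1536-well: enzyme/substrate mix, compound by pin tool, 5 microM ATP final; RT 60 min; ADP-Glo reagents 1 (45 min) then 2 (30 min); luminescence.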
In the case of `CCc1c(C)nc2cc(-c3cccs3)[nH]n2c1=O`, the max response is -0.23%.

On to `Cc1ccnc(N2CCCC(C(=O)NC3CC3)C2)n1` (stereo not drawn), for which the max response was -0.042%.

Regarding `Cc1c(C(=O)NCc2ccc(C#N)cc2)sc(=O)n1Cc1ccc(C(=O)N(C)C)cc1`, the max response is -1.71%.

With `Nc1ccc2[nH]c(=S)sc2c1`, the max response is -73.9% (active).

Turning to `O=c1c2ccccc2oc2nc(C3CCCCC3)n(Cc3ccco3)c(=O)c12`, the max response is 0.643%.

Take `COc1ccc(C2=NN(C(C)=O)C(c3ccccc3)C2)cc1` (stereo not drawn): the max response was -5.07%.

In the case of `Clc1cccc(-c2nc3nc4ccccc4nc3n2Cc2ccco2)c1`, the max response is -4.59%.

Turning to `CCOC(=O)C1Nc2ccc(C(F)(F)F)cc2C2C=CCC12` (stereo not drawn), the max response is -55.4% (active).

Regarding `CC(=O)N1Cc2cc(C(=O)NCc3cccc(F)c3)nc(-c3cccc(C4=CCCC4)c3)c2[C@H]1CCO`, the max response was -1.08%.

Turning to `Cc1nn(-c2ccc([N+](=O)[O-])cc2)c(N)c1-c1ccccc1`, the max response was -3.48%.

As for `COc1ccc(-c2cc(NC(C)=O)c3ncc(-c4cc(OC)c(OC)c(OC)c4)n3c2)cn1`, the max response is -8.79%.

Take `CCc1nc2ccc(C(=O)N(C)CCN(C)C)cn2c1N(CC)CCOC`: the max response is 2.65%.

Consider `CCCCCn1nnnc1C1c2ccccc2C(=O)N1Cc1ccco1` (stereo not drawn), for which the max response is -0.242%.

Consider `CCOC(=O)COc1nc(C)cc(C(F)(F)F)c1C#N`, for which the max response is 3.55%.

In the case of `COc1cc(/C=N/O)cc(Br)c1OCc1cccc(Cl)c1`, the max response is 39.6%.

With `CCc1nc2ccc(C(=O)Nc3ccc(OC)c(OC)c3)cn2c1N(C)C(=O)c1cccc(OC)c1`, the max response is 3.96%.

Regarding `CC(=O)Nc1cc(-c2ccc(N3CCN(C)CC3)cc2)cn2c(-c3ccc(F)cc3)cnc12`, the max response was -9.82%.

Consider `COC(=O)C[C@H]1C=C[C@H](NC(=O)c2ccc(F)cc2)[C@@H](CO)O1`, for which the max response is -0.944%.

As for `Cc1ccc(C(NC(=O)C2CCN(CCOc3ccc(Cl)cc3Cl)CC2)c2ccccn2)cc1` (stereo not drawn), the max response is 5.45%.

Turning to `O=C(Cc1ccc([N+](=O)[O-])cc1)NCCS(=O)(=O)N1CCN(c2ccccc2)CC1`, the max response is -2.51%.

On to `Cc1cc(NC(=O)CN2CCCC(C)C2)n(-c2nc3ccccc3s2)n1` (stereo not drawn), for which the max response was 14.1%.

On to `CCNC(=S)NNC(=O)Cc1ccccc1`, for which the max response was 5.73%.

As to `CN(C)/N=C/c1cc(Cl)cc([N+](=O)[O-])c1O`, the max response is -13.3%.

Take `COc1cc(/C=C2/C(=O)NN(c3cccc(Cl)c3)C2=O)cc(Br)c1O`: the max response was -54.1% (active).

Turning to `COC(=O)C1(C(=O)OC)C[C@H](c2ccccc2)N(Cc2ccccc2OC)[C@@H]1c1ccccc1`, the max response is 15.9%.

Regarding `S=c1[nH]nc(NCCc2ccccc2)s1`, the max response was -73.1% (active).

`COc1cc(OC)cc(-c2nnc(SCC(=O)Nc3ccc(C(=O)O)cc3)s2)c1`: the max response was -16.4%.

As to `COc1cc(NC(=O)COc2ccccc2Cl)ccc1NC(=O)C(C)C`, the max response is -11.3%.

For `CC(C)C[C@H]1CNC(=O)C(=O)N1C[C@H]1CCCN1C[C@H](Cc1ccc(O)cc1)N1C[C@H](CC(C)C)N(CC2CCCCCC2)C(=O)C1=O`, the max response is -0.421%.

For the molecule `COc1cccc(/C=N/NC(=O)c2[nH]nc3c2CCc2ccccc2-3)c1O`, the max response is -53% (active).

For `O=C(NC1=CC(=O)c2ccccc2C1=O)c1ccccc1`, the max response was -2.02%.

Consider `CC[C@@H]1Cc2cc(O)ccc2C2=C1c1ccc(O)cc1C[C@H]2CC`, for which the max response was -54.7% (active).

`Cc1cc(=O)n2[nH]c(-c3sccc3-n3c(C)ccc3C)cc2n1`: the max response was -57.4% (active).

Regarding `CC1(C)Cc2ccccc2-c2[nH]c(=S)[nH]c(=O)c21`, the max response was -19.7%.

For `CCCOc1ccc(C2C(C(=O)c3ccc(C)o3)=C(O)C(=O)N2CCCn2ccnc2)cc1` (stereo not drawn), the max response is -23%.

As to `Cc1ccc(S(=O)(=O)NCCSc2ccccc2)cc1[N+](=O)[O-]`, the max response is -4.48%.

For `O=C(NNC(=S)NCc1ccco1)C(c1ccccc1)c1ccccc1`, the max response is -8.48%.

As for `COC(=O)c1ccc(CN2C(=O)C(Cc3ccccc3)ON=C2c2ncccc2C)o1` (stereo not drawn), the max response is -4%.

For the origin of these results see PubChem BioAssay AID652105 (National Center for Advancing Translational Sciences (NCATS), 2013).
